Compound activity from PubChem.
MITF act: increases MITF-driven TRPM1 promoter luciferase signal | AID 588334 | activation, % at 12.5 µM | 0.75% of 300,000 active | SK-MEL-5 TRPM1-promoter luciferase, 24 h; % of positive control, neutral wells = 0;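 active = mean activation of at least 80% with every replicate also reaching 80%; inconclusive = mean reaches 80% but some replicate falls short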
LGR2 inh: inhibitors of bursicon-induced Drosophila LGR2 receptor cAMP signaling | HEK293 LGR2, CRE-luciferase, bursicon-stimulated, 4 h | inhibition, % at 9.99 µM | 0.35% of 380,000 active | AID 720647;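 active = drop in luminescence signal, shown as inhibition above about 50% in the replicate tests, limit read from the data, passing the limit was not always enough; inconclusive = probably only some replicates passing the limit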;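 also: agonist challenge used bursicon conditioned medium at about half maximal strength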
TROY NFkB inh: TROY signaling inhibition | inhibition, % at 10 µM | Q293 LMP1-TROYcd NF-kB luciferase reporter, 4 h | 0.98% of 360,000 active;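 active = compounds whose plate-normalised and pattern-corrected inhibition of the luciferase reporter signal at the single screening dose is 50% or more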
TWEAK Fn14 block: blocks TWEAK-Fn14 interaction in a reporter cell assay | AID 1159606 | inhibition, % at 10 µM | TWEAK-stimulated Fn14 reporter cells, luciferase luminescence, 8 h | 2% of 360,000 active; in the data active = inhibition above about 50%
EBV LMP1 NFkB: reduces LMP1-driven NF-kappaB luciferase signal. LMP1-induced NF-kappaB luciferase reporter cells, luminescence. inhibition, % at 12.5 µM. 0.69% of 350,000 active. AID 504558; in the data active = inhibition above about 41%; inconclusive = no clear call, values can overlap the other calls
MITF TRPM1 inh: inhibitors of MITF-driven TRPM1 promoter in melanoma cells; SK-MEL-5 TRPM1 promoter luciferase, 24 h; inhibition, % at 12.5 µM; 0.83% of 330,000 active; AID 488899;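 active = mean inhibition across replicates of 60% or more, whatever share of single replicates reaches that level; inconclusive = some that reach 60%, reason not given; inactive = mean inhibition across replicates below 60%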
Hits are given with their value; i = inactive; ? = inconclusive; nt = no result shown. Hits are enriched below; roughly 3% of the tested compounds scored in any of these assays.

SMILES | MITF act | LGR2 inh | TROY NFkB inh | TWEAK Fn14 block | EBV LMP1 NFkB | MITF TRPM1 inh
COC(=O)c1sccc1NC(=O)c1cc(-c2cccc(C)c2)nc2ccccc12 | i | nt | i | i | i | i
COc1ccc(-n2ncc3c(N4CCN(Cc5ccccc5)CC4)ncnc32)cc1 | i | i | 60.7 | 81.2 | i | i
Cc1ccc2oc(-c3ccc(NC(=O)c4cccnc4)cc3)nc2c1 | i | i | i | 56.2 | i | i
Cc1onc(-c2ccccc2)c1C(=O)NC(=S)NNC(=O)c1ccc(O)cc1O | i | i | i | i | 43 | i
O=C(c1ccccc1F)N1C[C@@H]2[C@H](c3ccccc31)[C@@H](CO)N2C(=O)c1ccncc1 | nt | i | nt | nt | nt | nt
COc1ccc2c3c([nH]c2c1)[C@H](CO)N(CC1CC1)CC31CCN(C(=O)c2ccccc2F)CC1 | nt | i | nt | nt | nt | nt
C[C@H](CO)N1C[C@H](C)[C@@H](CN(C)S(=O)(=O)c2ccc(F)cc2)Oc2ccc(NC(=O)c3ccncc3)cc2CC1=O | nt | i | nt | nt | nt | nt
C[C@@H]1CN([C@@H](C)CO)C(=O)Cc2cc(NC(=O)Nc3ccc(F)cc3)ccc2O[C@@H]1CN(C)S(=O)(=O)c1cccs1 | nt | i | nt | nt | nt | nt
CCOc1ccc(/C=C2\CCC(C3CCCC3)C2=O)cc1OC (stereo not given) | i | i | i | i | i | i
CC1=NCC(C)c2c1[nH]c1ccccc21 (stereo not given) | i | nt | 75.0 | i | i | i
COc1ccccc1NC(=O)C1=C(C)NC(SCC(=O)c2ccccc2)=C(C#N)C1c1ccco1 (stereo not given) | nt | nt | i | 56 | i | i
C[C@@H]1CN([C@H](C)CO)C(=O)c2cc(NC(=O)Nc3ccc(F)cc3)ccc2O[C@@H]1CN(C)Cc1ccc(Oc2ccccc2)cc1 | nt | i | nt | nt | nt | nt
COCCn1c(C)cc(C(=O)COC(=O)c2cccnc2SC)c1C | i | i | 69 | 68 | i | i
N#Cc1ccc(C(=O)NC2CCCCCCC2)cc1 | 107.0 | i | i | i | i | i
Cc1c(N=C2C=CC(=O)c3ccccc32)c(=O)n(-c2ccccc2)n1C | i | i | i | i | i | 70.9
COc1cccc(NC(=O)N[C@H]2C=C[C@@H](CC(=O)Nc3ccccc3)O[C@@H]2CO)c1 | nt | i | nt | nt | nt | nt
CC(=O)N1CC2(C1)[C@@H](c1ccc(-c3ccc(C#N)cc3)cc1)[C@H](CO)N2C(=O)C1CC1 | nt | i | nt | nt | nt | nt
O=C(NC1CCCCC1)N[C@H]1CC[C@@H](CC(=O)N2CCOCC2)O[C@@H]1CO | nt | i | nt | nt | nt | nt
CN(C)CCNC=C(C(=O)Nc1ccc(Cl)cc1Cl)C(=O)Nc1ccc(Cl)cc1Cl | i | nt | 54 | i | i | i
COc1ccc(Cc2c(-c3ccco3)nc3ccc(Cl)cn23)c(C)c1 | nt | i | i | i | nt | nt
CS(=O)(=O)c1ccc(C(=O)OCC(=O)NC(=O)C2CCCCC2)cc1[N+](=O)[O-] | i | 60 | 51 | 73 | i | 67
O=C1NC(=S)N/C1=C/c1cccnc1 | i | i | i | 53.4 | i | i
Cc1ccccc1N(C(=O)c1snc(C(N)=O)c1N)C(C(=O)NCc1ccccc1)c1ccc(O)cc1 (stereo not given) | i | i | i | i | i | i
O=C(c1cccnc1)N1C[C@H]2[C@@H](c3ccccc31)[C@@H](CO)N2Cc1ccc2c(c1)OCO2 | nt | i | nt | nt | nt | nt
CCOc1ccccc1NC(=O)/C(C#N)=C/c1c(C)nn(-c2ccc(F)cc2)c1Cl | i | i | i | i | i | i
SMILES | MITF act | LGR2 inh | TROY NFkB inh | TWEAK Fn14 block | EBV LMP1 NFkB | MITF TRPM1 inh
C[C@H]1CN([C@@H](C)CO)C(=O)c2cccc(NS(=O)(=O)c3cn(C)cn3)c2O[C@H]1CN(C)Cc1ccc(-c2ccccc2)cc1 | nt | i | nt | nt | nt | nt
CCc1cc2c(=O)c(-c3ccc4c(c3)OCCO4)coc2c(CN2CCCCC2C)c1O (stereo not given) | i | i | 72 | i | i | i
O=C(Nc1ccc(-c2nc3ccccc3o2)cc1)c1ccc(N2C(=O)C3C4C=CC(C4)C3C2=O)cc1 (stereo not given) | i | i | 57.0 | i | i | i
O=C(OCc1nc2ccc(Cl)cc2n1CCO)c1ccccc1 | i | i | i | i | i | i
COc1ccc(C(=O)Nn2c(SCC(=O)NC3CCCCC3)nc3ccccc3c2=O)cc1 | i | nt | 78 | 92 | 55 | i
C=CCNc1nc(-c2cc3ccccc3o2)cs1 | i | ? | i | i | i | i
COc1ccc(C2=Nn3c(nnc3-c3ccccc3F)SC2)cc1OCC1CC1 | i | i | 51.4 | i | i | i
CCOC(=O)C1C(=O)C=C(c2ccc(C)cc2)CC1c1ccco1 (stereo not given) | nt | nt | i | i | 48 | i
COc1cc(NCCCCCCN)c2ncccc2c1OC | i | i | i | i | 56 | i
CC1(Cc2ccc3c(c2)OCO3)C(=O)Nc2ccc(-c3cccc(C(F)(F)F)c3)cc21 (stereo not given) | nt | nt | i | 103 | nt | nt
COCCNC(=O)C[C@@H]1CC[C@H]2[C@H](COc3ccc(NC(=O)COC)cc3C(=O)N2C)O1 | nt | i | nt | nt | nt | nt
CC(=O)N1[C@@H](CO)[C@@H](c2ccccc2)C12CN(C(=O)c1ccc3c(c1)OCO3)C2 | nt | i | nt | nt | nt | nt
COc1ccc(CN(C)C[C@H]2OCCCC[C@H](C)Oc3ccc(NC(=O)Nc4c(C)noc4C)cc3C(=O)N([C@@H](C)CO)C[C@@H]2C)cc1 | nt | i | nt | nt | nt | nt
Nc1ccc(-c2nc3ccccc3[nH]2)cc1 | i | i | i | i | i | i
C[C@@H]1CCCCO[C@@H](CN(C)Cc2ccncc2)[C@@H](C)CN([C@@H](C)CO)C(=O)c2cc(NC(=O)C3CCCCC3)ccc2O1 | nt | i | nt | nt | nt | nt
O=c1c(Cc2ccc(Cl)cc2Cl)c(O)ccn1Cc1ccc(Cl)cc1 | i | i | 51 | i | i | i
COc1ccc(C(=O)N/N=C\c2coc3ccc(Cl)cc3c2=O)cc1 | i | i | i | i | i | i
CN(C)Cc1c(C(=O)N/N=C/c2cccc(OCc3ccc(F)cc3)c2)nnn1-c1nonc1N | i | i | i | i | i | i
CC(C)Nc1ncnc2c1cnn2-c1ccccc1 | nt | i | i | i | i | nt
Cc1ccnc(NC(=O)c2oc3ccccc3c2C)c1 | i | i | i | 51 | i | i
Cc1c(C)c2cc(Cl)c(OCC(=O)Nc3ccccn3)cc2oc1=O | nt | i | i | i | i | nt
Cc1cc2oc(=O)cc(-c3ccccc3)c2c(C)c1-c1ccc(O)cc1 | i | i | 53 | i | i | i
O=C(COc1ccc(Br)cc1Cl)NC(=O)NC1CCCC1 | 93 | i | i | i | i | i
O=C(Nc1ccc(Cl)cn1)c1ccc2nccnc2c1 | 126 | i | i | i | i | i
Cc1cc(C)n(CCNC(=O)c2cc(COc3ccc4ncccc4c3)on2)n1 | i | i | i | i | i | i
N#C/C(=N\Nc1ccc(S(=O)(=O)N2CCCCCC2)cc1)C(N)=S | i | i | i | 67.7 | i | i
Cc1n[nH]c(C)c1S(=O)(=O)Nc1ccc2c(c1)OCCO2 | i | nt | 63 | 82 | i | i
CCC(C)NCC(=O)Nc1ccc(-c2nc3cc(NC(=O)CNC(C)CC)ccc3o2)cc1 (stereo not given) | nt | i | i | i | i | 84.0
C[C@H]1CN([C@@H](C)CO)C(=O)c2cc(NC(=O)CCCN(C)C)ccc2O[C@H]1CN(C)CC1CCCCC1 | nt | i | nt | nt | nt | nt
